Bioassay records (PubChem)
Shown are actives, neighbours in structure and some others; about 5.7% of the full set was active somewhere.
DAX1 inh-1 = inhibits human nuclear receptor DAX1 | HEK293 Gal4-DAX1 luciferase reporter, luminescence | actives 0.99% (n = 340,000) | P51843 | inhibition, % at 6.75 µM;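 active means inhibition above the mean over all tested compounds plus 3 SD, cut at about 4.2% in these data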;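 further: 0% = DAX1-transfected cells with DMSO and 100% = empty-vector control cells with DMSO; inhibition shows as a rise in luminescence from relieved DAX1 repression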
ssDAF-12 act = activates DAF-12 receptor from parasite S. stercoralis; HEK293 ssDAF-12/GRIP1 lit1-tk-luc reporter, luminescence; % of 3 µM dafachronic acid response; activation, % at 6.8 µM; actives 1% (n = 370,000); AID 652126;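 active means activation above the mean over all tested compounds plus 3 SD, cut at about 0.9% in these data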;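 further: 0% = DMSO-only wells and 100% = 3 µM delta7-dafachronic acid wells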
DAX1 inh-2 = DAX1 (NR0B1) inhibition, primary screen | HEK293T StAR-luciferase reporter, SF-1/DAX-1 repression relief | inhibition, % at 6.8 µM | actives 1.1% (n = 370,000) | AID 652010;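 active means inhibition above the mean over all tested compounds plus 3 SD, cut at about 3.6% in these data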;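 further: 0% = DAX-1 cells with DMSO and 100% = cells lacking DAX-1 with DMSO; higher inhibition means more luminescence from relief of DAX-1 repression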
hgDAF-12 ag = hgDAF-12 agonism, primary luciferase screen; HEK293 GAL4-hgDAF12 UAS-luciferase reporter, agonist luminescence; normalized to butyrate control; actives 1.8% (n = 370,000); AID 687014; activation, % at 6.8 µM;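 active means activation above a cutoff set at the mean of all screened compounds plus 3 SD, cut at about 10% in these data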;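 further: 0% = DMSO wells and 100% = sodium butyrate wells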
hcDAF12 agonist = activates DAF-12 receptor from parasite H. contortus; HEK293 hcDAF-12 lit1-tk-luc reporter, luminescence; 0% DMSO, 100% Δ7-dafachronic acid; activation, % at 6.8 µM; actives 1.4% (n = 370,000); AID 652067;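 active means activation above the mean of all tested compounds plus 3 SD, cut at about 5.5% in these data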;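 further: 100% = response to 3 µM Δ7-dafachronic acid high control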
AHR act = activates the human aryl hydrocarbon receptor; AHR-responsive luciferase reporter cells, luminescence; activation, % at 5 µM; actives 2.5% (n = 320,000); in the data active means activation above about 47%;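 further: 0% = vehicle wells and 100% = reference agonist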
hgDAF12 conf = confirmation of H. glycines DAF-12 agonists. shares compounds with hgDAF-12 ag. HEK293 GAL4-hgDAF12 luciferase reporter, agonist mode; percent of butyrate response. activation, % at 6.8 µM. actives 80% (n = 3,300);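 active means mean activation over triplicate wells above the hit cutoff derived from the earlier primary screen, cut at about 11% in these data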;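 further: 0% = DMSO low control and 100% = 2 mM sodium butyrate high control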
LXR ag 2 = activates human LXR-beta, counter-screen for DAF-12 agonists; activation, % at 6.8 µM; 3,300 tested, under 10 active; HEK293 Gal4-LXR luciferase reporter, 24 h; shares compounds with hgDAF-12 ag; AID 743051;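 active means mean activation of the triplicate above a set limit carried over from the primary screen, none filed active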
Target sequence (P55055 whole entry, looked up, the tested form may be a part): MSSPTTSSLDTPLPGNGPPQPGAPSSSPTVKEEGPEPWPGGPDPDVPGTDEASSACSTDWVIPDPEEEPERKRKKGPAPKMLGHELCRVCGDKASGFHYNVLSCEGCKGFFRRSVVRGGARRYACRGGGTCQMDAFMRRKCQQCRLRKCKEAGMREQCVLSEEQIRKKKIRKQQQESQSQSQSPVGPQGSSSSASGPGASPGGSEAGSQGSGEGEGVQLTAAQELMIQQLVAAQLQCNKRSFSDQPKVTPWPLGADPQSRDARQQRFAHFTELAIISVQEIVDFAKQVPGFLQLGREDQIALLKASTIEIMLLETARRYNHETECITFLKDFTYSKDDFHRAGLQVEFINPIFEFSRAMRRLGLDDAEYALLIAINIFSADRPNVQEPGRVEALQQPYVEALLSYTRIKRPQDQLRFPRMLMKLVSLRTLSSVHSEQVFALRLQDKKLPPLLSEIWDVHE
* = called active by the depositor; · = no result given.

SMILES | DAX1 inh-1 | ssDAF-12 act | DAX1 inh-2 | hgDAF-12 ag | hcDAF12 agonist | AHR act | hgDAF12 conf | LXR ag 2
COc1ccc(Nc2nnc(SCC3CCCO3)s2)cc1 (stereo not given) | 1 | -1 | 1 | 6 | 0 | 46 | · | ·
CC(C)(C)NC(=S)NCCc1ccccc1 | 3 | 1 | 3 | 14* | 5 | 26 | 11* | 0
COC(=O)[C@H](Cc1ccccc1)NC(=O)N1CCN(c2ccc(F)cc2)CC1 | -1 | -2 | 0 | -2 | 0 | -5 | · | ·
C(=C\c1nnc(-c2cccs2)o1)/c1ccccc1 | 3 | 0 | 3.7* | 18* | 4 | 0 | 16* | 1
CCCCN1C(=O)C(=O)N(c2ccccc2)C1=S | 2 | 0 | 4.1* | 16* | 4 | 0 | 14* | 1
COc1ccc(NC(=O)CSc2nc(N)c(NC(=O)c3ccccc3F)c(=O)[nH]2)cc1 | 1 | -1 | 0 | 0 | -1 | 0 | · | ·
Cn1c(C(=O)OC(C(=O)NCc2ccco2)c2ccncc2)cc2sccc21 (stereo not given) | 0 | -1 | 0 | 1 | -1 | 6 | · | ·
CCCNC(=O)c1cc(-c2ccco2)on1 | 2 | -1 | 0 | 47* | 4 | 9 | 37* | 0
CCN(CC)C(=O)CSc1nnc(-c2ccccc2)o1 | 1 | -1 | 2 | 18* | 2 | 5 | 12* | 0
COc1ccc(O)c(C(=O)CC(=O)c2ccccc2C)c1 | 4.8* | 0 | 1 | 23* | 3 | 11 | 10 | 1
O=C(NCc1ccco1)c1cc(-c2ccc(F)cc2)on1 | 2 | -1 | 2 | 17* | 2 | -3 | 15* | 0
Cc1ccnc(N=Cc2nc(-c3ccccc3Br)oc2O)c1 | 0 | 1 | 2 | 15* | 0 | -3 | 6 | 0
C/C(N)=C(/C#N)C(=O)CSc1nnc(Nc2ccccc2)s1 | 1 | -1 | 2 | 15* | 3 | 17 | 10 | 0
CCCCc1ccc(Nc2ncnc3nc[nH]c23)cc1 | 2 | 0 | 3 | 13* | 3 | 5 | 8 | 0
C[C@H]1CCCCO[C@@H](CN(C)S(=O)(=O)c2ccc(Cl)cc2)[C@@H](C)CN([C@@H](C)CO)C(=O)c2cc(NS(=O)(=O)c3ccccc3)ccc2O1 | 2 | -1 | -1 | -2 | -1 | · | · | ·
Cc1ccc(NC(=O)c2cncc(Br)c2)c(O)c1 | 2 | 0 | 3 | 16* | 6.2* | 46 | 17* | 0
Cc1ccc(-c2nc3ccccc3s2)cc1NC(=S)NC(=O)c1cccc2ccccc12 | 4.4* | 0 | 3 | 17* | 6.0* | 5 | 12* | 1
Cc1nn(-c2ccccc2)c(N)c1Sc1cccc([N+](=O)[O-])c1 | -1 | -1 | -1 | 5 | -4 | 0 | · | ·
Cc1c(C(=O)NCC2CCCO2)oc2ccc3c(c12)C(=O)CC(C)(C)O3 (stereo not given) | 0 | 0 | 1 | 17* | 5 | -5 | 12* | 1
CCCN(c1ccc(C(C)C)cc1)S(=O)(=O)c1c(C)noc1C | 0 | 0 | 0 | -1 | -2 | -1 | · | ·
O=c1nc(N/N=C/c2c[nH]c3ccccc23)cn[nH]1 | -1 | 1 | 3 | 17* | 4 | 32 | 13* | 1
O=C(Nc1nnc(-c2ccc(F)cc2)s1)c1ccco1 | 0 | 0 | 0 | 4 | 1 | -2 | · | ·
Cc1cc(Br)ccc1SCC(=O)Nc1cccnc1 | -3 | -1 | -1 | 0 | -3 | 5 | · | ·
Cc1ncc([N+](=O)[O-])n1CCN1C(=O)c2ccccc2C1=O | 2 | -1 | 1 | 2 | 0 | 0 | · | ·
O=C(NCCc1ccccc1)c1ccc(NC(=O)C2CC2)cc1 | 1 | 0 | 3 | 14* | 1 | · | 7 | 0
CCCc1cc(=O)oc2cc(C)cc(OCC(=O)NCC(O)c3ccccc3)c12 (stereo not given) | 0 | -1 | -1 | 0 | 1 | 7 | · | ·
